Screen size: about 53,000 sequences; about 3,700 (7%) were called active.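 The calls were made as follows: active = gene knockdowns whose robust z-score for IL-1 alpha signal is at least 2 or at most -2, so actives lie on both sides; inactive = the rest.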 Shown is part of a subset that was picked to be rich in actives.
assay: Components of the Cytosolic LPS Sensing Pathway: Gene Identification via Genome-wide siRNA Screen; conditions: RAW264.7 macrophages, IL-1a HTRF, actives lie on both sides, screened at 100 nM (by protocol), cells primed 5 h with Pam3CSK4 first;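 also: robust z of the log signal after scaling to non-targeting control siRNA wells of the plate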
Outline: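 Knockdown: 100 nM siRNA, 48h, RAW264.7. Stimulation: Pam3CSK4 5 h, then LipidA via TransIT-TKO 24 h. Output: supernatant IL-1a HTRF, negative-control-normalized, log robust z-score; viability by CellTiter-Glo.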

Sequence	z-score
GGAAAUGUACAAGACUGAUTT against Anxa2	2.29 (active)
GCACCUCAAAAGAAUUCAUTT against Septin10	1.42 (inactive)
GGACCUUCCAGCAAGAUUUTT against Rnf13	0.28 (inactive)
GGAACACAGAGGUAAAAGGTT against Olfr446	-2.66 (active)
GGAUGAAAGAAAAGAAACUTT against Hoxd11	-0.335 (inactive)
CCUUGAAAAGUCUAAACGUTT against Tmod2	0.375 (inactive)
CCCUGUAUAUAUGAUGACATT against Ldhd	-1.83 (inactive)
CCACCAUCGGUUGUUAGUUTT against Actg1	1.81 (inactive)
GGACAAGAUGAUCUGCCUATT against Lrrc8a	0.722 (inactive)
GCUGCCUACCUGUGAAAGUTT against Pgam2	2.82 (active)
CCAUCAACCCAUCAUGUGCTT against Pitpnc1	-1.25 (inactive)
GAGCUUCUGGCUGAGAUAATT against Espn	-0.388 (inactive)
GGCACCCGAGUAGGUCAAATT against Carhsp1	6.02 (active)
GGCUCUAUAUCCAGCAGCATT against Srst	-1.1 (inactive)
GGACCAGCACAUGUGGAUUTT against Olfr547	0.31 (inactive)
GGCUUUAAGAUCACACAAATT against Snrpa	2.09 (active)
UCUUUGUGAUUUCGAAGCCTT against Slc17a9	2.31 (active)
GGUAAAGUGAACUGUACCUTT against Vstm5	0.843 (inactive)
GGCCCAUAUUUUAUUACCGTT against Galns	-1.84 (inactive)
GCCUAAGAGUUUCAAUAAGTT against Tgtp1	-1.21 (inactive)
GCGGAAUUUGGUUUCUAUUTT against Etv2	-0.432 (inactive)
GCUCUUAUCAGCAUGUAUATT against Birc6	1.7 (inactive)
GGGAAGAUUUUUCUGAUCUTT against Kcnk13	-1.52 (inactive)

Sequence	z-score
GGUGCAAGAUAGUACGAUGTT against Gle1	-0.649 (inactive)
GGACACCUGAAGUUAGUUUTT against Ndufaf1	0.622 (inactive)
UUGAUUUGGUAGCCUGCUCTT against Olfr1303	0.962 (inactive)
GCAAGACAAGUUCUACGAUTT against Csad	1.83 (inactive)
GGCAUCUUCCUUUAAAAAGTT against Gar1	-0.708 (inactive)
CUCAAAAUCUGGUGAUAAATT against Adam34	2.66 (active)
CGUUUGAAUAAUUCAGAGUTT against Armcx2	-0.152 (inactive)
GGCAAGCUUCCAGAUCGAATT against Adam23	0.0113 (inactive)
GGUGCUGCUGAGAUUUUUCTT against Pxt1	0.555 (inactive)
GGAUCUACGUAGCAUUUCATT against Mis12	0.237 (inactive)
GCUCGUUUGAUGCUGUCUCTT against Prkag1	-1.17 (inactive)
GGCAAAUCAUUGAUCAGAATT against Mtrf1	-0.214 (inactive)
GGGUUGAAUAUGUAGCUUGTT against Dsg1a	0.697 (inactive)
GCUCCACCGAGAAAUUACUTT against Magt1	1.63 (inactive)
GGCCAAGCACGAUAAAUACTT against Stub1	-1.08 (inactive)
GGACUGGUUCAUCCUUGUGTT against G6pc	0.922 (inactive)
CCCUGUAUAUUGCAUUUCCTT against Pcdhb21	0.198 (inactive)
GAUUUGGUGUCUGCCGAGATT against Prrt1	1.73 (inactive)
GCCGUAUCACCCUAAACUATT against Pxylp1	2.05 (active)
GGACUUUGAUGUUGAAUGUTT against Rapgef1	-0.985 (inactive)
GCUGUGCCCUAAAGACUGGTT against Clec2m	2.27 (active)
GGCCAGGAGAAGAUUGAACTT against Ccdc42	0.00447 (inactive)
GGCGAUUUACAAGCUGAAGTT against Guca1b	0.566 (inactive)

Sequence	z-score
GGACAACUUCCUAGGGCUCTT against Esyt3	0.248 (inactive)
GGACUUUGAGGAGAAGGAUTT against Rabep2	-1.34 (inactive)
CGGUAUCACGGUUAUCCUUTT against Olfr215	0.932 (inactive)
GGUCCUAGGUACAAUCACUTT against Slfn10-ps	-2.58 (active)
CGUGGGACCUGGUAUGUAATT against Slc22a12	2.79 (active)
CCCACUUCCGAUCCAAAGATT against Zfp593	0.936 (inactive)
GGUUCAAGGAUGAAUUAGATT against Trappc6b	-2.03 (active)
GGUGAAGAUUGACAAGAAATT against Spout1	0.254 (inactive)
GCUUACUAAGGUGAUAAUGTT against Il17d	0.0918 (inactive)
GCAGGUUCACAAUGGAUUATT against Lrrc25	0.108 (inactive)
GCGACUAGUAGUGCAUGAATT against Wdr13	-0.434 (inactive)
GGUUUUGCACAGCAUUGGUTT against Efna1	-1.02 (inactive)
GGGAGAAUCUAACUAAGCCTT against Sirt7	0.383 (inactive)
CGUAGCACUUCUUCUCUUATT against Dync1li2	0.484 (inactive)
GGACAGCGACAAGAUUCCGTT against Sox4	-0.714 (inactive)
GGACUAGCGGACAUGGAUCTT against Ndc80	1.02 (inactive)
CCAGAAACUAGCCUACUACTT against Vgll2	0.395 (inactive)
GGAUUUCAAAUGGAAACAATT against Vmn1r45	-1.15 (inactive)
GGAUUCCACAAUUUUUGUATT against Ncoa6	-0.399 (inactive)
CCCACUUUGAGGAAAGCUATT against Itprip	-2.46 (active)
CCGUCAAAACAUUACCAUUTT against Hmcn2	-0.363 (inactive)
GGCCCAGGUGGAUAGUUAUTT against Cep120	2.03 (active)
GCAUAAUAAGCCAAUUCUGTT against Med17	-0.355 (inactive)
